Data taken from PubChem BioAssay (EPA / NIEHS).
More than one record can exist for a structure, and the calls need not agree. Activity calls are given as the source filed them. The calls were made as follows: active = hit-call score of the fitted dose curve at least 0.9, where 1 is the maximum; inactive = score below 0.9.

Assays:
[1] = biological target: Bile acid receptor (Homo sapiens) (UniProt Q96RI1); experiment: ATG_IR1_CIS: Attagene CIS-FACTORIAL HepG2 Assay for human Nuclear Receptor Subfamily 1 Group H Member 4 (NR1H4), IR1 submotif (AID 2282946); conditions: IR1 reporter transcription, actives raise or lower the signal
Sequence of Bile acid receptor (Homo sapiens) (Q96RI1 whole entry, looked up): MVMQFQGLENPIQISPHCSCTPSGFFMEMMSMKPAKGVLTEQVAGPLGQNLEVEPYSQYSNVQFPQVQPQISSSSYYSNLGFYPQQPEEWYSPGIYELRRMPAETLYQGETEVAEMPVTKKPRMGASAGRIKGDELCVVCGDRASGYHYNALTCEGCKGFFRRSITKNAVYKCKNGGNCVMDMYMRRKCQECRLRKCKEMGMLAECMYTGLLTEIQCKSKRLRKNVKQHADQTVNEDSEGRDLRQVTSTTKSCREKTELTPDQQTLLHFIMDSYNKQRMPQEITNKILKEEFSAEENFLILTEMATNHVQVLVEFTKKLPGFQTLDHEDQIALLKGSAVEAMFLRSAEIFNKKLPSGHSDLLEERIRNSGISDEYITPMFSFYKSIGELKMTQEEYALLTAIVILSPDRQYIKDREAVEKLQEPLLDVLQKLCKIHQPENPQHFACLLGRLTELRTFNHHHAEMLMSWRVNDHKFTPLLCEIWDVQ
Outline: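 HepG2 cells transiently transfected with multiplexed cis-element reporter units read endogenous transcription factor activity. After 24 h compound exposure, reporter mRNA was quantified by RT-PCR, fluorescent labelling, HpaI digestion and capillary electrophoresis; bidirectional fitting versus DMSO baseline.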

[2] = ATG_GRE_CIS: Attagene CIS-FACTORIAL HepG2 Assay for human Glucocorticoid Response Elements (GRE) (AID 2282947); conditions: HepG2 GRE cis-reporter, Attagene multiplex mRNA; actives raise or lower the signal
Outline: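 Multiplexed cis-reporter mRNA induction, HepG2, 24 h post-dose. RT-PCR, FAM-labelled, HpaI-digested amplicons by CE. Bidirectional fit vs DMSO.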

[3] = ATG_ISRE_CIS: Attagene CIS-FACTORIAL HepG2 Assay for human Interferon Regulatory Factor 1 (IRF1) binding to an Interferon-Stimulated Response Element (ISRE) (AID 2282948); conditions: HepG2 ISRE cis-reporter (Attagene), mRNA transcription readout; actives raise or lower the signal
Outline: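 Endogenous transcription factor activity read as reporter transcript abundance via RT-PCR and capillary electrophoresis. HepG2 cells transiently transfected, 24 h chemical exposure. Gain or loss fitted against DMSO baseline.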

[4] = ATG_M_32_CIS: Attagene CIS-FACTORIAL HepG2 Assay for M32 Transcription Factor (Internal Marker) (AID 2282949); conditions: HepG2 Attagene cis-factorial M32 reporter, mRNA; actives raise or lower the signal;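 also: background control marker of the multiplexed CIS panel rather than a real target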
Outline: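 Transient MRTU transfection of HepG2; 24 h compound treatment; TriZol RNA, oligo(dT) RT, reporter PCR, 6-FAM primer extension, HpaI cut, CE. Gain/loss of signal vs DMSO.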

[5] = ATG_M_06_CIS: Attagene CIS-FACTORIAL HepG2 Assay for M06 Transcription Factor (Internal Marker) (AID 2282950); conditions: HepG2 Attagene CIS-FACTORIAL M06 internal marker reporter; actives raise or lower the signal
Outline: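 Read-out is fluorescence of labelled reporter cDNA fragments resolved by capillary electrophoresis after RT-PCR. Cells: HepG2 carrying transfected cis-promoter reporter units, treated 24 h. Gain or loss of signal fitted relative to DMSO.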

[6] = biological target: Hypoxia-inducible factor 1-alpha (Homo sapiens) (UniProt Q16665); experiment: ATG_HIF1a_CIS: Attagene CIS-FACTORIAL HepG2 Assay for human Hypoxia Inducible Factor 1 (HIF1A) (AID 2282951); conditions: HepG2 Attagene cis-factorial HIF1a reporter transcription; actives raise or lower the signal
Sequence of Hypoxia-inducible factor 1-alpha (Homo sapiens) (Q16665 whole entry, looked up): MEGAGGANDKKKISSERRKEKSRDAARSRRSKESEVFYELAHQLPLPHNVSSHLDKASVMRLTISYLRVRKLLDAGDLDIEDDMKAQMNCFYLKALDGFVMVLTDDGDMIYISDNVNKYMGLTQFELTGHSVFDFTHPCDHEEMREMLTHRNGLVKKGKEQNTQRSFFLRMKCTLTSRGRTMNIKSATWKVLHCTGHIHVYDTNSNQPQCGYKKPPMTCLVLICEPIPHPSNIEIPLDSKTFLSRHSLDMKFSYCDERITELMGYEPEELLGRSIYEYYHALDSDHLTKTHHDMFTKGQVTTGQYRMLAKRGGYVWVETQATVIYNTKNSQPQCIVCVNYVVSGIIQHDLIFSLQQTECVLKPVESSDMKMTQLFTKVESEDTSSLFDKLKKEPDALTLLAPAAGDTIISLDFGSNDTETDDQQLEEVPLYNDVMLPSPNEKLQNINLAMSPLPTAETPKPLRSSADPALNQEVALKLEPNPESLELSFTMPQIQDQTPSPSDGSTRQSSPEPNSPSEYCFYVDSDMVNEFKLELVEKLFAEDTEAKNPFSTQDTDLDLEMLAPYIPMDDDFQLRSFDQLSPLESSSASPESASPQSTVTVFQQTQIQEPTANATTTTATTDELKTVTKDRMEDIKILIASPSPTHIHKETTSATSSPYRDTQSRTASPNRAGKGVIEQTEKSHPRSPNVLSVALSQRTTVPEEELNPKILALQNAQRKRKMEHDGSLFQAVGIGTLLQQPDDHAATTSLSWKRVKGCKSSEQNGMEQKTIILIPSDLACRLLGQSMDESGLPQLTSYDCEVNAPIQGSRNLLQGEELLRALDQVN
Outline: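 HepG2, transient cis-reporter library, 24 h dosing. RNA → RT (oligo dT) → PCR → 6-FAM primer extension → HpaI → CE. Bidirectional curve fit vs DMSO.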

[7] = biological target: Heat shock factor protein 1 (Homo sapiens) (UniProt Q00613); experiment: ATG_HSE_CIS: Attagene CIS-FACTORIAL HepG2 Assay for human Heat Shock Transcription Factor 1 (HSE) (AID 2282953); conditions: HepG2 HSE cis-reporter, Attagene RNA transcription; actives raise or lower the signal
Sequence of Heat shock factor protein 1 (Homo sapiens) (Q00613 whole entry, looked up): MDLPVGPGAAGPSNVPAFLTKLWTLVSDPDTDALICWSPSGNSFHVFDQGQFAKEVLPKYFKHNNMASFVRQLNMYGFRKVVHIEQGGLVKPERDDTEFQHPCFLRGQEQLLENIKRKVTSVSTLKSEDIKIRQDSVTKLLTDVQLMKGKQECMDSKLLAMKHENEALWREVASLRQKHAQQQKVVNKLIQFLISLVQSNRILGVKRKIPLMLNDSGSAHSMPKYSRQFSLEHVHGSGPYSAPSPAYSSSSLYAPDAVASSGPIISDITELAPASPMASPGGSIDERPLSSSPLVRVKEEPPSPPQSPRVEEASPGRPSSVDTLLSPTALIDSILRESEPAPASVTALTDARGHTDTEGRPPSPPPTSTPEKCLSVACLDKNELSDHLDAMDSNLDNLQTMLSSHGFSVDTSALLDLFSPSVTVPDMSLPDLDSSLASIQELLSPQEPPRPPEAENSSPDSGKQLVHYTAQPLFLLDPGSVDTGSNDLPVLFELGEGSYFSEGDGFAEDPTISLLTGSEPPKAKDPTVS
Outline: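 HepG2, transient MRTU transfection, cis-promoter reporters (endogenous TF activity). 24 h compound. RNA → oligo(dT) RT → PCR → 6-FAM primer extension → HpaI cut → CE. Bidirectional fit vs DMSO.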

[8] = ATG_MRE_CIS: Attagene CIS-FACTORIAL HepG2 Assay for human Metal Responsive Element (MRE) (AID 2282954); conditions: HepG2 MRE cis-reporter transcription, Attagene multiplex; actives raise or lower the signal
Outline: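 Multiplexed cis-reporter assay in human HepG2 liver cells, 24 h incubation with test chemical. Reporter transcripts measured by RT-PCR and capillary electrophoresis; values from bidirectional curve fitting versus DMSO.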

[9] = ATG_PBREM_CIS: Attagene CIS-FACTORIAL HepG2 Assay for human Phenobarbital-responsive Enhancer Module (PBREM) (AID 2282955); conditions: HepG2 PBREM cis-reporter, Attagene multiplexed transcription; actives raise or lower the signal
Outline: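 HepG2, transient MRTU transfection, 24 h dosing; RNA → oligo(dT) RT → PCR → 6-FAM extension → HpaI → CE. Bidirectional fit vs DMSO.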

[10] = biological target: Hepatocyte nuclear factor 6 (Homo sapiens) (UniProt Q9UBC0); experiment: ATG_HNF6_CIS: Attagene CIS-FACTORIAL HepG2 Assay for human Hepatocyte Nuclear Factor 6 (HNF6) (AID 2282952); conditions: HepG2 Attagene cis-factorial HNF6 reporter transcription; actives raise or lower the signal
Sequence of Hepatocyte nuclear factor 6 (Homo sapiens) (Q9UBC0 whole entry, looked up, the tested form may be a part): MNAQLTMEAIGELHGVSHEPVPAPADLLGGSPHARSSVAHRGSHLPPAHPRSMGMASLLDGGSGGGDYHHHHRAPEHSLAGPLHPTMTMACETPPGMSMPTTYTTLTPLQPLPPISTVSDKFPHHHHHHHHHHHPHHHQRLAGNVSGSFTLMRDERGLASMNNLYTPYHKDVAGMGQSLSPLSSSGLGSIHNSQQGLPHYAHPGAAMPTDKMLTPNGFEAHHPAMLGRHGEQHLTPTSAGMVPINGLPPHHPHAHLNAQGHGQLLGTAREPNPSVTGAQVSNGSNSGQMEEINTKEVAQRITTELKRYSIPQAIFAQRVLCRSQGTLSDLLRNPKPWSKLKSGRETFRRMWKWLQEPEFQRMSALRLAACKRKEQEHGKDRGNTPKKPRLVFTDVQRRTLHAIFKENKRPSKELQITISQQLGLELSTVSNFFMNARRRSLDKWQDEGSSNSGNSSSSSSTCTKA
Outline: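 Twenty-four-hour chemical treatment of reporter-transfected HepG2 cells precedes RNA isolation, DNase-treated reverse transcription and PCR of reporter sequences. Labelled fragments are sized by capillary electrophoresis and fitted bidirectionally versus DMSO.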

Measured: AC50

CC1=C2C[C@H]3[C@@H](CC=C4C[C@@H](O)CC[C@@]43C)[C@@H]2CC[C@]12O[C@@H]1C[C@H](C)CN[C@H]1[C@H]2C
active: [1] 8.12 µM | [8] 16.1 µM
not listed: [10]
inactive: all other assays above

Clc1ccc(C(Cl)(Cl)Cl)cc1
not listed: [9]
inactive: all other assays above

Cc1ccccc1[N+](=O)[O-]
not listed: [1] | [7]
inactive: all other assays above

O=S(=O)(O)C(F)(F)C(F)(F)C(F)(F)C(F)(F)F
not listed: [1]
inactive: all other assays above

CCCCCCCCCc1ccc(O)cc1
active: [4] 166 µM | [6] 178 µM | [8] 17.5 µM
inactive: [3] | [4] | [5] | [6] | [7] | [8] | [9]

CCCN(CCC)N=O
not listed: [1] | [7]
inactive: all other assays above

Nn1cnnc1
not listed: [1] | [7]
inactive: all other assays above

COS(=O)(=O)OC
active: [6] 26.9 µM
not listed: [1] | [9]
inactive: all other assays above

CC(C)(O)C(=O)Nc1ccc([N+](=O)[O-])c(C(F)(F)F)c1
not listed: [1] | [2] | [7]
inactive: all other assays above

CCOP(=S)(OCC)SCSC(C)(C)C
active: [3] 63.5 µM
inactive: [3] | [4] | [5] | [6] | [10] | [8] | [9]

Nc1ccc(-c2ccc(N)cc2)cc1
not listed: [1] | [10]
inactive: all other assays above

ClC1=C(Cl)[C@]2(Cl)[C@@H]3[C@H]4C[C@H]([C@@H]5O[C@H]45)[C@@H]3[C@@]1(Cl)C2(Cl)Cl
not listed: [1] | [9]
inactive: all other assays above

CCNc1nc(NC(C)C)nc(SC)n1
inactive: [3] | [4] | [5] | [6] | [8] | [9]

O=C(O)C(F)(F)C(F)(F)C(F)(F)C(F)(F)C(F)(F)F
inactive: [2] | [3] | [4] | [5] | [6] | [10] | [7] | [8] | [9]
active: [6] 5.86 µM

CC(C)C(=O)OCC(C)(C)C(OC(=O)C(C)C)C(C)C (stereo not given)
not listed: [1] | [10]
inactive: all other assays above

ClC1=C(Cl)[C@]2(Cl)[C@@H]3[C@@H](Cl)[C@H]4O[C@H]4[C@@H]3C1(Cl)C2(Cl)Cl
active: [3] 57.6 µM | [7] 85.5 µM | [8] 100 µM
not listed: [1] | [10]
inactive: all other assays above

Cc1cc(-c2ccc(N)c(C)c2)ccc1N
not listed: [1] | [2]
inactive: all other assays above
